Activity calls are given as the source filed them. The call rests on the fitted dose curve.
The compounds below were run against Glucocorticoid receptor (Homo sapiens) (UniProt P04150) (assay: GR-EFC Redistribution (AID 451)). Settings: CHO-K1 GR-EFC translocation, beta-gal luminescence, 2 h.
Summary of the method: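 Translocation of GR-ED fusion to nuclear EA restores b-gal, read by luminescence after 1 h room-temperature detection. Engineered CHO-K1 biosensor cells, 1,000/well, exposed 2 h at 37 C to titrations up to 46 uM final.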
Potency means the concentration at half of the fitted maximal effect.

Chain of Glucocorticoid receptor (Homo sapiens) (P04150 whole entry, looked up, the tested form may be a part): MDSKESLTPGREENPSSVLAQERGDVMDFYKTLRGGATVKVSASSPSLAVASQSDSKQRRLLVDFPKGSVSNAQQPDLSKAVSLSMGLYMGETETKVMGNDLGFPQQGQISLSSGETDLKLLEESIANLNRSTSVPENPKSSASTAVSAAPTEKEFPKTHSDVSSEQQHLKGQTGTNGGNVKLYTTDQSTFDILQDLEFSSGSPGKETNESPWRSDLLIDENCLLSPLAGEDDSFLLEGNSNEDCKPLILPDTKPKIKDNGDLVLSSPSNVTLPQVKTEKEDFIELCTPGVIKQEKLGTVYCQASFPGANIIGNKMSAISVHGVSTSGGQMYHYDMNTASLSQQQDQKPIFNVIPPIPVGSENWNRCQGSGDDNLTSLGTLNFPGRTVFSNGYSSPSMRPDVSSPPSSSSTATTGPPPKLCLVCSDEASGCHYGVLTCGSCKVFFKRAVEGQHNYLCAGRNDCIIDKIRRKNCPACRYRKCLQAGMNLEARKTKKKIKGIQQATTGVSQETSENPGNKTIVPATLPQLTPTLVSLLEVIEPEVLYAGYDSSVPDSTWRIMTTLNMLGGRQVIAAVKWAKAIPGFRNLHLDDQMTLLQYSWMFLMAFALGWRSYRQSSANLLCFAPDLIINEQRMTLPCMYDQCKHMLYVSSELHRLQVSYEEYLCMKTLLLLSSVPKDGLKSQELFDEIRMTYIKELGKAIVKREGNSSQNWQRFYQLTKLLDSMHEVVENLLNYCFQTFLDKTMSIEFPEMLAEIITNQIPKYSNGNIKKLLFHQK

Potency, inactive:
O=C1c2cccc([N+](=O)[O-])c2C(=O)N1c1ncn[nH]1 > 9.22 µM
O=C1c2ccccc2C(=O)c2c1ccc(N1C(=O)c3ccccc3C1=O)c2-c1c(N2C(=O)c3ccccc3C2=O)ccc2c1C(=O)c1ccccc1C2=O > 9.22 µM
Cc1ccc(S(=O)(=O)OCC(=O)O)cc1 > 9.22 µM
O=c1[nH]c(SCc2ccccc2[N+](=O)[O-])nc2nc[nH]c12 > 9.22 µM
CC1(C)N=C(N)N=C(N)N1c1cccc(OCc2cccc(N)c2)c1 > 9.22 µM
Cc1[nH]c(N)nc(=S)c1CCCNc1ccccc1 > 9.22 µM
FC(F)(F)c1nc2nc(Cl)c(Cl)nc2n1CCCN1CCOCC1 > 9.22 µM
CN(C)Cc1c[nH]c2nc[nH]c(=O)c12 > 9.22 µM
Cc1cc(N2CCOCC2)nc2ccc(Cc3ccc4nc(N5CCOCC5)cc(C)c4c3)cc12 > 9.22 µM
NS(=O)(=O)c1cc(C(=O)O)c(Cl)c([N+](=O)[O-])c1Cl > 9.22 µM
C[C@H](C(=O)c1ccncc1)c1ccccn1 > 9.22 µM
CC(C)(C)c1ccc(-c2nnc(SCc3ccc(Cl)cc3)n2-c2cccc(C(F)(F)F)c2)cc1 > 9.22 µM
c1ccc2sc(SCN(C3CCCCC3)C3CCCCC3)nc2c1 > 9.22 µM
CC(C)(C)c1ccc(O)c(CN(Cc2cc(C(C)(C)C)ccc2O)C2CCCCC2)c1 > 9.22 µM
C[N@@+]1(CC[N@@+]2(C)CCC[C@H]2c2cccnc2)CCC[C@@H]1c1cccnc1 > 9.22 µM
CN(Cc1cc(Br)cc(Br)c1O)Cc1c(O)ccc2ccccc12 > 9.22 µM
CN(C)CN1CSC(=S)N(CN(C)C)C1 > 9.22 µM
CN(C)c1ncnc2c1ncn2CCn1cnc2c(N(C)C)ncnc21 > 9.22 µM
O=S1(=O)CCN(c2ccccc2CC(c2c[nH]c3ccccc23)c2c[nH]c3ccccc23)CC1 > 9.22 µM
Clc1ccc(CSC2=NCCN2)cc1Cl > 9.22 µM
Cn1c(=O)c(CCc2ccccc2)nc2cnc(N3CCNCC3)nc21 > 46 µM
c1ccc(CO[C@H]2NCCN2Cc2ccccc2)cc1 > 9.22 µM
O=C(O)c1ccccc1-c1ccccc1C(=O)Nc1ccc2c(c1)[nH]c(=O)c1ccccc12 > 9.22 µM
COCCn1c(=O)c(-c2cc(F)cc(F)c2)nc2cnc(Oc3ccc(OC)cc3)nc21 > 46 µM
O=c1c(-c2ccccc2)nc2cnc(Oc3ccccc3)nc2n1C1CC1 > 46 µM
CN1CCN(CN2C(=O)C3C4C=CC(C3C2=O)C2C3C(=O)N(CN5CCN(C)CC5)C(=O)C3C42)CC1 (stereo not given) > 9.22 µM
NC[C@@H](O)CSCc1ccc(Cl)cc1 > 9.22 µM
CC(=O)[C@H](C(=N)C#N)C(=O)Nc1ccccc1 > 9.22 µM
Cc1cc(Cl)ccc1Nc1sc(C(=O)c2cc3cc(Cl)ccc3o2)c(N)c1C#N > 9.22 µM
CC(C)[C@@H]1O[C@H](/C=C\c2ccccc2)OCC1(C)C > 9.22 µM
C[C@@H](C(=O)O)/C(=C/c1ccc2c(c1)OCO2)C(=O)O > 9.22 µM
c1nnc(NCNc2nncs2)s1 > 9.22 µM
S[C@@H]1CCCN(Cc2ccccc2)C1 > 9.22 µM
NC(=O)N[C@H](CC(=O)O)C(=O)O > 9.22 µM
CC(=O)n1c(COS(C)(=O)=O)nc2ccccc21 > 9.22 µM
c1ccc(CCN2CCN=C2Cc2ccccc2)cc1 > 9.22 µM
NNC(=O)CCSc1ccccc1 > 9.22 µM
O=C(O)CSc1n[nH]c(=O)[nH]c1=O > 9.22 µM
Cc1ccc(CSC(N)=Nc2ccccc2)cc1C > 9.22 µM
c1cncc(CNCc2cccnc2)c1 > 9.22 µM

— PubChem BioAssay (NCATS)
